# Read-outs that look alike come from different tables or passages of the source.
# Key:
# ADCK4 = conditions: concentration: 1 μM, replicates: in singlicate; n = 1
# AKT1 = conditions: concentration: 1 μM, replicates: in singlicate; n = 1
# AKT2 = conditions: n = 1
# AKT3 = conditions: concentration: 1 μM, replicates: in singlicate; n = 1
# ALK = conditions: concentration: 1 μM, replicates: in singlicate; n = 1
# AMPK-alpha1 = system: T1, AMPK-alpha1; conditions: concentration: 1 μM, replicates: in singlicate; n = 1
# T1 construct: gene PRKAA1
# AMPK-alpha2 = system: T2, AMPK-alpha2; conditions: concentration: 1 μM, replicates: in singlicate; n = 1
# T2 construct: gene PRKAA2
# ANKK1 = conditions: concentration: 1 μM, replicates: in singlicate; n = 1
# ARK5 = system: T3, ARK5; conditions: concentration: 1 μM, replicates: in singlicate; n = 1
# T3 construct: gene NUAK1
# ASK1 = system: T4, ASK1; conditions: concentration: 1 μM, replicates: in singlicate; n = 1
# T4 construct: gene MAP3K5
# ASK2 = system: T5, ASK2; conditions: concentration: 1 μM, replicates: in singlicate; n = 1
# T5 construct: gene MAP3K6
# AURKA = conditions: concentration: 1 μM, replicates: in singlicate; n = 1
# AURKB = conditions: concentration: 1 μM, replicates: in singlicate; n = 1
# AURKC = conditions: concentration: 1 μM, replicates: in singlicate; n = 1
# AXL = conditions: concentration: 1 μM, replicates: in singlicate; n = 1
# BIKE = system: T6, BIKE; conditions: concentration: 1 μM, replicates: in singlicate; n = 1
# T6 construct: gene BMP2K
# BLK = conditions: concentration: 1 μM, replicates: in singlicate; n = 1
# BMPR1A = conditions: concentration: 1 μM, replicates: in singlicate; n = 1
# BMPR1B = conditions: concentration: 1 μM, replicates: in singlicate; n = 1
# BMPR2 = conditions: concentration: 1 μM, replicates: in singlicate; n = 1
# [1] = concentration: 1 μM, replicates: in singlicate
# 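Note: KINOMEscan kinase panel screen.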
compound,measurement,setting,value
COc1cc(Nc2ncc3c(C)nc(-c4cc5ccccc5[nH]4)n3n2)cc(OC)c1OC [GW869516],%Inh,ADCK4,3%
same,%Inh,AKT1,8%
same,%Inh,AKT2; [1],0%
same,%Inh,AKT3,0%
same,%Inh,ALK,0%
same,%Inh,AMPK-alpha1,89%
same,%Inh,AMPK-alpha2,61%
same,%Inh,ANKK1,0%
same,%Inh,ARK5,0%
same,%Inh,ASK1,0%
same,%Inh,ASK2,0%
same,%Inh,AURKA,0%
same,%Inh,AURKB,1%
same,%Inh,AURKC,26%
same,%Inh,AXL,26%
same,%Inh,BIKE,9%
same,%Inh,BLK,60%
same,%Inh,BMPR1A,22%
same,%Inh,BMPR1B,0%
same,%Inh,BMPR2,0%
CCn1c(-c2nonc2N)nc2c(C#CC(C)(C)O)ncc(OCCCCN)c21.O=C(O)C(F)(F)F.O=C(O)C(F)(F)F [GSK507274],%Inh,ADCK4,13%
same,%Inh,AKT1,93.5%
same,%Inh,AKT2; 1 µM,99.1%
same,%Inh,AKT3,72%
same,%Inh,ALK,28%
same,%Inh,AMPK-alpha1,1%
same,%Inh,AMPK-alpha2,0%
same,%Inh,ANKK1,0%
same,%Inh,ARK5,50%
same,%Inh,ASK1,0%
same,%Inh,ASK2,16%
same,%Inh,AURKA,0%
same,%Inh,AURKB,38%
same,%Inh,AURKC,9%
same,%Inh,AXL,0%
same,%Inh,BIKE,26%
same,%Inh,BLK,8%
same,%Inh,BMPR1A,14%
same,%Inh,BMPR1B,0%
same,%Inh,BMPR2,12%
Cc1ccc(C)c(NC(=O)NC2CCN(c3ccnc(Nc4ccc(F)cc4)n3)C2)c1 (stereo not drawn) [GSK1379720],%Inh,ADCK4,48%
same,%Inh,AKT1,0%
same,%Inh,AKT2; [1],19%
same,%Inh,AKT3,0%
same,%Inh,ALK,28%
same,%Inh,AMPK-alpha1,7%
same,%Inh,AMPK-alpha2,0%
same,%Inh,ANKK1,0%
same,%Inh,ARK5,0%
same,%Inh,ASK1,0%
same,%Inh,ASK2,0%
same,%Inh,AURKA,0%
same,%Inh,AURKB,48%
same,%Inh,AURKC,76%
same,%Inh,AXL,0%
same,%Inh,BIKE,23%
same,%Inh,BLK,24%
same,%Inh,BMPR1A,0%
same,%Inh,BMPR1B,0%
same,%Inh,BMPR2,21%
CNC(=O)c1ccccc1Nc1nc(Nc2ccc(N3CCOCC3)cc2)ncc1Cl.Cl [GSK1576028],%Inh,ADCK4,44%
same,%Inh,AKT1,42%
same,%Inh,AKT2; [1],62%
same,%Inh,AKT3,0%
same,%Inh,ALK,88%
same,%Inh,AMPK-alpha1,99.2%
same,%Inh,AMPK-alpha2,99.4%
same,%Inh,ANKK1,12%
same,%Inh,ARK5,99.8%
same,%Inh,ASK1,0%
same,%Inh,ASK2,16%
same,%Inh,AURKA,100%
same,%Inh,AURKB,99.9%
same,%Inh,AURKC,100%
same,%Inh,AXL,100%
same,%Inh,BIKE,100%
same,%Inh,BLK,99.7%
same,%Inh,BMPR1A,28%
same,%Inh,BMPR1B,100%
same,%Inh,BMPR2,53%
COc1ccc(Nc2nccc(NCCNC(=O)c3cc4ccccc4s3)n2)cc1 [GSK1379896],%Inh,ADCK4,29%
same,%Inh,AKT1,0%
same,%Inh,AKT2; [1],0%
same,%Inh,AKT3,0%
same,%Inh,ALK,6%
same,%Inh,AMPK-alpha1,0%
same,%Inh,AMPK-alpha2,0%
same,%Inh,ANKK1,6%
same,%Inh,ARK5,3%
same,%Inh,ASK1,0%
same,%Inh,ASK2,0%
same,%Inh,AURKA,16%
same,%Inh,AURKB,0%
same,%Inh,AURKC,17%
same,%Inh,AXL,14%
same,%Inh,BIKE,4%
same,%Inh,BLK,23%
same,%Inh,BMPR1A,0%
same,%Inh,BMPR1B,0%
same,%Inh,BMPR2,0%
O=c1[nH]cc(-c2ccc(N3CCOCC3)cc2)c2sc(-c3cn[nH]c3)cc12 [GSK2276055],%Inh,ADCK4,0%
same,%Inh,AKT1,0%
same,%Inh,AKT2; [1],16%
same,%Inh,AKT3,0%
same,%Inh,ALK,4%
same,%Inh,AMPK-alpha1,0%
same,%Inh,AMPK-alpha2,0%
same,%Inh,ANKK1,21%
same,%Inh,ARK5,18%
same,%Inh,ASK1,0%
same,%Inh,ASK2,13%
same,%Inh,AURKA,28%
same,%Inh,AURKB,21%
same,%Inh,AURKC,21%
same,%Inh,AXL,0%
same,%Inh,BIKE,28%
same,%Inh,BLK,0%
same,%Inh,BMPR1A,1%
same,%Inh,BMPR1B,0%
same,%Inh,BMPR2,24%
COc1cc(Nc2nccc(-c3c(-c4cccc(NC(=O)c5c(F)cccc5F)c4)nn4ccccc34)n2)cc(OC)c1OC [GSK323521],%Inh,ADCK4,0%
same,%Inh,AKT1,8%
same,%Inh,AKT2; [1],0%
same,%Inh,AKT3,5%
same,%Inh,ALK,14%
same,%Inh,AMPK-alpha1,20%
same,%Inh,AMPK-alpha2,23%
same,%Inh,ANKK1,13%
same,%Inh,ARK5,8%
same,%Inh,ASK1,5%
same,%Inh,ASK2,4%
same,%Inh,AURKA,48%
same,%Inh,AURKB,90.6%
same,%Inh,AURKC,15%
same,%Inh,AXL,80%
same,%Inh,BIKE,21%
same,%Inh,BLK,44%
same,%Inh,BMPR1A,0%
same,%Inh,BMPR1B,0%
same,%Inh,BMPR2,11%
COc1cccc(C2=C(Nc3ccc(Cl)c(C(=O)O)c3)C(=O)NC2=O)c1 [SB-390769],%Inh,ADCK4,22%
same,%Inh,AKT1,0%
same,%Inh,AKT2; [1],0%
same,%Inh,AKT3,0%
same,%Inh,ALK,36%
same,%Inh,AMPK-alpha1,6%
same,%Inh,AMPK-alpha2,2%
same,%Inh,ANKK1,99.4%
same,%Inh,ARK5,24%
same,%Inh,ASK1,12%
same,%Inh,ASK2,100%
same,%Inh,AURKA,0%
same,%Inh,AURKB,39%
same,%Inh,AURKC,23%
same,%Inh,AXL,3%
same,%Inh,BIKE,16%
same,%Inh,BLK,10%
same,%Inh,BMPR1A,0%
same,%Inh,BMPR1B,0%
same,%Inh,BMPR2,100%
O=C(Nc1cccc(-c2nn3ncccc3c2-c2ccnc(Nc3ccccc3)n2)c1)c1c(F)cccc1F [GSK198271],%Inh,ADCK4,31%
same,%Inh,AKT1,0%
same,%Inh,AKT2; [1],16%
same,%Inh,AKT3,0%
same,%Inh,ALK,38%
same,%Inh,AMPK-alpha1,12%
same,%Inh,AMPK-alpha2,15%
same,%Inh,ANKK1,69%
same,%Inh,ARK5,38%
same,%Inh,ASK1,0%
same,%Inh,ASK2,6%
same,%Inh,AURKA,65%
same,%Inh,AURKB,32%
same,%Inh,AURKC,64%
same,%Inh,AXL,100%
same,%Inh,BIKE,16%
same,%Inh,BLK,97.5%
same,%Inh,BMPR1A,0%
same,%Inh,BMPR1B,0%
same,%Inh,BMPR2,0%

# From paper PMC5540273 (PLoS ONE, 2017)
